Assay outcomes: PubChem BioAssay, National Center for Advancing Translational Sciences (NCATS)
NS1 function inh: qHTS Assay for Inhibitors of Influenza NS1 Protein Function; Potency, µM (top dose mostly 46.1 µM); hit rate 0.4% among 270,000; AID 2326, 2010; calls by dose curve; note: actives are rising curves; nearly all actives have a fitted effect of over 50% in size
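Recovery from NS1-induced slow growth read by OD600 in budding yeast switched to galactose assay medium (pH 6.0, -URA) at 1:100 dilution. Compound 23 nl per well; the matching strain lacking NS1 serves as control.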
HCV inhibitor: qHTS Assay for Inhibitors of Hepatitis C Virus (HCV). Huh7.5.1 HCVcc-Cre infection, luciferase reporter, 44 h. Potency, µM (titrated, usually from 41.8 µM), most hits filed as inhibitors. hit rate 3.4% among 340,000
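A cell-based infection assay in which seeded cells (1,000 per well) receive test compound after 4 h, are inoculated with HCVcc-Cre at approximately 0.5 moi, and are incubated 44 h before luminescence detection.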
Pf growth 48h: Primary qHTS for delayed death inhibitors of the malarial parasite plastid, 48 hour incubation. Potency, µM (highest dose often 28.7 µM), hits mostly inhibitors. hit rate 5.9% among 310,000. P. falciparum luciferase growth in erythrocytes, 48 h. AID 504832, 2011
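Growth was read as firefly luciferase luminescence after a 48 h, 37 C, 5% CO2 exposure of compounds to reporter-bearing P. falciparum cultures (0.1% parasitemia, 2% hematocrit final) in Albumax-supplemented RPMI 1640.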
VACV mCherry inh: qHTS for Stage-Specific Inhibitors of Vaccinia Orthopoxvirus: mCherry Reporter Primary qHTS | Vaccinia virus mCherry reporter infection, fluorescence | Potency, µM (top dose mostly 36.5 µM), most hits filed as inhibitors | hit rate 0.63% among 310,000 | AID 720579, 2013; calls by dose curve; tested in A549 cells; note: nearly all actives have a fitted effect of over 35% in size
Vaccinia Venus: qHTS for Stage-Specific Inhibitors of Vaccinia Orthopoxvirus: Venus Reporter Primary qHTS; AID 720580, 2013; Potency, µM (titrated, usually from 36.5 µM), most hits filed as inhibitors; hit rate 0.46% among 330,000; Vaccinia virus Venus reporter expression, fluorescence; calls by dose curve; tested in A549 cells; note: nearly all actives have a fitted effect of over 30% in size
Pf growth 96h: Primary qHTS for delayed death inhibitors of the malarial parasite plastid, 96 hour incubation; P. falciparum luciferase reporter growth, 96 h; Potency, µM (series often up to 28.7 µM), actives largely listed as inhibitors; hit rate 6.9% among 320,000; AID 504834, 2011
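Infected RBCs, 2% Hct / 0.05% parasitemia final; luciferase-reporter P. falciparum; cpd 96 h, 37 C, 5% CO2; luciferase detection reagent; luminescence.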
A number is an active result; [ ] = dose if it differs, or a comment. Sampled rows, rich in hits. Any-hit rate of the full collection: about 11%. Unless noted, calls come from the whole dose curve; as a rule, active = well fitted inhibition curve with a large enough effect; inconclusive = small, poorly fitted or top-dose-only effect, or another doubt; inactive = no such curve, though single readings can be large or run the other way.

For O=C(NCCCCc1ccccc1)C12CN(Cc3ccccc3)CC1C(c1cccc([N+](=O)[O-])c1)=NO2 (configuration not stated) the results were NS1 function inh inconclusive, HCV inhibitor inconclusive, Pf growth 48h 4.7µM, VACV mCherry inh inconclusive, Vaccinia Venus inactive and Pf growth 96h inconclusive.
COc1ccc(-c2ccc3oc(-c4ccc(OC)cc4)c(C#CCO)c3c2)cc1 was read as HCV inhibitor inconclusive, VACV mCherry inh inactive and Vaccinia Venus inconclusive.
For COCCCn1c(SCC(=O)NC2CCCCC2)nnc1-c1ccncc1 the results were NS1 function inh inactive, HCV inhibitor inactive, Pf growth 48h inactive and Pf growth 96h 8.3µM.
For O=C(NCCCc1nc2ccccc2[nH]1)c1ccco1 the results were NS1 function inh inactive, HCV inhibitor inactive, Pf growth 48h inactive and Pf growth 96h 9.28µM.
For Cc1cc(C)nc(Nc2cccc(C(F)(F)F)c2)n1 the results were NS1 function inh inactive, HCV inhibitor inactive, Pf growth 48h inactive and Pf growth 96h inactive.
COc1cc(C(=O)OCc2ccc(C)cc2)cc(NC(=O)c2cccs2)c1OC was read as NS1 function inh inactive, HCV inhibitor inconclusive, Pf growth 48h 8.3µM, VACV mCherry inh inactive, Vaccinia Venus inactive and Pf growth 96h 10µM.
Screening CCOCCOC(=O)c1[nH]c2c(c1C)C(=O)CC(c1ccccc1)C2 (configuration not stated) returned NS1 function inh inactive, HCV inhibitor inconclusive, VACV mCherry inh inactive, Vaccinia Venus inconclusive and Pf growth 96h inactive.
CCC1Oc2ccc(C)cc2N(CC(=O)NCCc2ccc(OC)c(OC)c2)C1=O (configuration not stated) was read as NS1 function inh inactive, HCV inhibitor inconclusive, VACV mCherry inh inactive and Vaccinia Venus inactive.
Cc1ccc(C)c(CS(=O)(=O)c2cn(CC(=O)N3CCC(C)CC3)c3ccccc23)c1 was read as NS1 function inh inactive, HCV inhibitor inactive, Pf growth 48h inconclusive, VACV mCherry inh inactive, Vaccinia Venus inactive and Pf growth 96h 5.2µM.
Screening C[C@H]1CCCC(=O)CCCCCc2cc(O)cc(O)c2C(=O)O1 returned NS1 function inh inactive, HCV inhibitor inconclusive, Pf growth 48h 4.1µM, VACV mCherry inh inactive, Vaccinia Venus inactive and Pf growth 96h 9.3µM.
`Cc1cc(NC(=O)CN(C)CC(=O)Nc2ccc(Cl)c(C(F)(F)F)c2)no1` gave HCV inhibitor inconclusive, Pf growth 48h inactive and Pf growth 96h inconclusive.
O=C(CN1CCCCC1CO)c1ccc(OC(F)F)cc1 (configuration not stated) was read as HCV inhibitor inactive, Pf growth 48h inactive and Pf growth 96h inactive.
O=C(c1ccco1)N1CCN(C(c2ccc(Cl)cc2)c2nnnn2Cc2ccccc2)CC1 (configuration not stated) was read as NS1 function inh inactive[9.22 µM], HCV inhibitor inactive, Pf growth 48h 11.7µM, VACV mCherry inh inactive, Vaccinia Venus inactive and Pf growth 96h 10.4µM.
`O=C(Nc1ccc(F)cc1F)c1cncc(Br)c1` gave NS1 function inh inactive, HCV inhibitor inactive, Pf growth 48h inactive, VACV mCherry inh inactive, Vaccinia Venus inactive and Pf growth 96h inactive.
For CCN1C(=O)[C@H]2[C@@H](c3ccc(SC4CCCCC4)cc3)N[C@@](CC(C)C)(C(=O)OC)[C@H]2C1=O the results were HCV inhibitor inconclusive, Pf growth 48h 12µM, VACV mCherry inh inconclusive, Vaccinia Venus inactive and Pf growth 96h 2.9µM.
Screening COC(=O)c1ccc(NC(=O)Nc2cccc(F)c2)cc1 returned NS1 function inh inactive, HCV inhibitor 10µM, Pf growth 48h inactive, VACV mCherry inh inactive, Vaccinia Venus inactive and Pf growth 96h inactive.
For O=C(CCC1CCCN(C(=O)C2CCCC2)C1)NCc1ccc(F)c(F)c1 (configuration not stated) the results were NS1 function inh inactive, HCV inhibitor inactive, Pf growth 48h inconclusive, VACV mCherry inh inactive, Vaccinia Venus inactive and Pf growth 96h inactive.
